Hits are enriched below; roughly 12% of the tested compounds scored in any of these assays.
NS1 inh: influenza NS1 inhibition. 270,000 compounds, 0.4% hits. Potency, µM (titrated, usually from 46.1 µM), inactives show at the top dose activity, positive = more growth; calls by dose curve; note: actives are rising curves; nearly all actives have a fitted effect of over 50% in size
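OD600 was taken as the measure of yeast growth restored by compound in an NS1-expressing S. cerevisiae strain. Cells had been washed out of glucose medium and diluted 1:100 into galactose -URA medium, pH 6.0.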
Pf growth 96h: P. falciparum growth inhibition at 96 hour, primary screen for plastid delayed-death inhibitors | Potency, µM (series often up to 28.7 µM), without a hit: top-dose activity change, negative = inhibition, hits mostly inhibitors | 320,000 compounds, 6.9% hits | P. falciparum luciferase reporter growth, 96 h; note: % is set by controls: 0 for no effect and ±100 for the full control effect
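P. falciparum expressing integrated firefly luciferase, in erythrocytes at 2% hematocrit, 0.05% parasitemia, incubated with compounds 96 h at 37 C, 5% CO2. Growth inhibition read as loss of luminescence; two-generation exposure targets delayed-death apicoplast inhibitors.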
Pf growth 48h: inhibits P. falciparum growth in the first generation, 48 h. P. falciparum luciferase growth in erythrocytes, 48 h. Potency, µM (highest dose often 28.7 µM), without a hit: at the top dose activity change, negative = inhibition, usual class: inhibitors. AID 504832. 310,000 compounds, 5.9% hits; note: % is set by controls: 0 for no effect and ±100 for the full control effect
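First compound was added to culture medium, then infected red cells at 0.1% parasitemia and 2% hematocrit (final). After incubation at 37 C under 5% CO2, luciferase detection reagent was dispensed and light output recorded.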
HCV inhibitor: HCV inhibition; AID 651820; Potency, µM (doses to about 41.8 µM), for the others: top-dose activity change, negative = inhibition, actives largely listed as inhibitors; 340,000 compounds, 3.4% hits; Huh7.5.1 HCVcc-Cre infection, luciferase reporter, 44 h; note: % is set by controls: 0 for no effect and ±100 for the full control effect
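HCVcc-Cre virus at an moi near 0.5 was added right after compound to cells cultured 4 h from seeding (1,000 cells/well). Luciferase activity was determined 44 h later, 15 min after substrate addition at RT.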
SARS PLpro yeast: SARS-CoV PLP inhibition in yeast. S. cerevisiae expressing SARS-CoV PLpro, growth rescue. Potency, µM (titrated, usually from 32.9 µM), without a hit: at the top dose activity, positive = growth rescue, usual class: activators. 330,000 compounds, 0.19% hits; calls by dose curve; note: 0% is about no effect; nearly all actives have a fitted effect of over 55% in size
AMA1 RON2 block: inhibitors of Plasmodium falciparum AMA1-RON2 interaction; AlphaScreen AMA1-biotinylated RON2 peptide binding; Potency, µM (top dose mostly 58.2 µM), without a hit: at the top dose activity change, negative = inhibition, most hits filed as inhibitors; 360,000 compounds, 0.2% hits; AID 720542;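 note: 0% = vehicle wells and -100% = peptide control; nearly all actives have a fitted effect of over 45% in size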
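AMA1 (3D7) with his tag at 25 nM final met compounds first, then biotinylated RON2 peptide at 25 nM; detection used donor plus acceptor beads, 10 µg/mL apiece, read by AlphaScreen after 30 min at room temperature.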
An asterisk follows results filed as active; ? = inconclusive; · = no result shown; [ ] = another dose, or the depositor's remark. Unless noted, calls come from the whole dose curve; as a rule, active = well fitted curve in the direction sought with a large enough effect; inconclusive = small, poorly fitted or top-dose-only effect, or another doubt; inactive = no such curve, though single readings can be large; an effect the other way counts as inactive or inconclusive. Potency is the fitted concentration of half-maximal effect.

SMILES	NS1 inh	Pf growth 96h	Pf growth 48h	HCV inhibitor	SARS PLpro yeast	AMA1 RON2 block
CC(=O)c1ccc(-c2ccccc2[C@H]2[C@H]3C=CC[C@@H](C)[C@@H]3C(=O)N2Cc2ccccc2)cc1	-84%	?	?	·	-13%	·
CCOC(=O)N1CCN(S(=O)(=O)N2CCCC(C(=O)NCc3ccccc3OCC)C2)CC1 (stereo unspecified)	·	·	·	·	·	-2%
O=C(CSc1nnc(-c2cccs2)n1Cc1ccccc1)NCc1ccc2c(c1)OCO2	6%	?	·	-13%	-8%	-2%
CC(C)(C)c1ccc(C(=O)Cn2cnnc2C#N)cc1	14%	?	-17%	9%	-3%	-6%
CN(C)c1ccc(Cc2cc3c(O)ccc(O)c3cc(Cc3ccc(N(C)C)cc3)c2=O)cc1	·	·	·	11µM*	·	11µM*
Cc1nc(SCC(=O)NC2(C#N)CCCC2)n(CC(C)C)c1C	·	-8%	?	?	1%	1%
CC(C)NC(=O)N(C)C[C@H]1Oc2ccc(NC(=O)Cc3ccccc3)cc2C(=O)N([C@H](C)CO)C[C@@H]1C	·	·	·	-6%[8.37 µM]	1%	15%
Cc1ccc(NC(=S)Nc2ccc(OC(F)F)c(Cl)c2)cc1Cl	-37%	?	?	?	-27%	40%
COc1ccccc1CNC(=O)CCC(=O)n1ncc2cc(C)ccc21	-8%	2.6µM*	8%	10%	3%	0%
Cc1c(C(=O)Nc2ccc3nc(N4CCOCC4)sc3c2)oc2ccccc12	·	?	10µM*	11µM*	-4%	-3%
O=C(COc1ccccc1Cl)Nc1ccc(NC(=O)c2ccco2)cc1	-18%	6%	-26%	-15%	10%	3%
Cc1cc(C(=O)NNc2ccc(F)cc2)no1	-49%	16%	3%	23%	-3%	-21%
COc1ccc(NS(=O)(=O)c2cccc(NC(=O)C3=NN(c4ccccc4)C(=O)CC3)c2)cc1	-1%	7.4µM*	?	-14%	-1%	-13%
Cc1cc(N=Cc2c(O)n(-c3cccc(C(F)(F)F)c3)c(=O)c3ccccc23)no1	-2%	?	?	4%	10%	1%[11.6 µM]
C[C@H]1CN=C(N(C)C)N1CCCCc1ccccc1	·	?	?	-5%	4%	0%
CCCn1c(SCC(=O)NC2CCCCC2)nnc1C1CC1	9%	-4%	6%	1%	-5%	-1%
COc1ccccc1CN(Cc1cc2cc3c(cc2[nH]c1=O)OCCO3)Cc1nnnn1Cc1ccco1	14%	1µM*	?	3%	-4%	-75%
CCC(C)NC(=O)CC(C)C (stereo unspecified)	-2%	-4%	-19%	5%	0%	-7%
COc1cccc(NC(=S)N2CCN(c3ccccn3)CC2)c1	-2%	?	14%	2%	-16%	-1%
Cc1ccccc1S(=O)(=O)Cc1ccc(C(=O)N2CCN(c3cccc(C)c3C)CC2)o1	-36%	·	?	5µM*	-13%	-6%
CCn1nc(NC(=O)c2ccco2)c2cc3ccccc3nc21	-19%	9.3µM*	·	?	-10%	24%
CC1=C(C(=O)OCc2ccccc2)C(c2ccccc2Cl)NC(=O)N1CCCCCC(=O)O (stereo unspecified)	-33%	-65%	14%	-22%	1%	-9%
CCN(Cc1ccccc1)CC(O)COC(c1ccc(OC)cc1)c1ccc(OC)cc1 (stereo unspecified)	-1%	9.3µM*	15µM*	?	0%	-28%
Cc1occc1-c1nnc(SCC(=O)NC2CCC(C)CC2)o1 (stereo unspecified)	·	4%	15%	2%	4%	4%
COc1ccc(C(NC(=O)/C=C/c2ccco2)c2ccc(OC)cc2)cc1	16%	2.3µM*	10µM*	-8%	2%	-4%
SMILES	NS1 inh	Pf growth 96h	Pf growth 48h	HCV inhibitor	SARS PLpro yeast	AMA1 RON2 block
O=C(CN1C(=O)NC2(CCc3ccccc32)C1=O)NCC(=O)Nc1ccc(F)cc1 (stereo unspecified)	·	-21%	?	-13%	-1%	0%
FC(F)(F)COc1cc(-c2nnc(SCc3ccccc3)n2Cc2ccco2)cc(OCC(F)(F)F)n1	10%	12µM*	6.6µM*	?	0%	-4%
COCC(C)n1c(SCC(=O)Nc2sccc2C(N)=O)nc2ccccc2c1=O (stereo unspecified)	·	?	9.3µM*	?	1%	-12%
Cc1cc2c(cc1S(=O)(=O)N1CCN(c3cccc(C)c3C)CC1)OCCN2C	24%	?	?	18%	-11%	-29%
CCN1C(=O)/C(=C2/Sc3ccc(OC)cc3N2C)SC1=Nc1ccc(OC)cc1	·	9.3µM*	0%	1%	-2%	0%
NS(=O)(=O)c1ccc(NC(=O)CN2CCN(S(=O)(=O)c3ccc(F)cc3)CC2)cc1	2%	-24%	-11%	-5%	0%	0%
C[C@H](CO)N1C[C@H](C)[C@@H](CN(C)S(C)(=O)=O)Oc2c(NC(=O)Nc3ccc4c(c3)OCO4)cccc2C1=O	·	·	·	13%	0%	9%
COc1ccccc1-c1c(C)nn2c(C)cc(C)nc12	-5%	13µM*	-8%	-6%	-5%	1%
O=C(CN1CCN(S(=O)(=O)c2ccc(Br)cc2)CC1)Nc1ccc(F)cc1	-3%	19%	4.1µM*	9%	-7%	8%
Cc1ccc(Nc2nnc(SC/C(O)=C(\C#N)c3nc4ccccc4[nH]3)s2)c(C)c1	8%	?	?	?	-2%	96%
CCOc1ccccc1/C=C/c1onc(C)c1S(=O)(=O)N1CCC(C(=O)N2CCCCCC2)CC1	28%	?	7.4µM*	?	5%	-12%
COc1cc(C2C(C#N)=C(N)N(c3cccnc3)C3=C2C(=O)CCC3)ccc1O (stereo unspecified)	21%	?	·	14%	-6%	19%
CCC(CC)C(=O)N1N=C(c2ccc(NS(C)(=O)=O)cc2)CC1c1ccccc1 (stereo unspecified)	0%	?	?	?	1%	-8%
CCN(CC)S(=O)(=O)c1cc(NC(=O)Cc2ccsc2)ccc1C	-4%	?	?	13µM*	1%	17%
COc1ccc(N(CC(O)Cn2c3ccccc3c3ccccc32)S(=O)(=O)c2ccccc2)cc1 (stereo unspecified)	?	10µM*	?	?	2%	-4%
Cc1c(C)n2c(SCC(=O)N3CCCCCC3)nnc2[nH]c1=O	·	?	2%	14%	-2%	-22%
COC(=O)c1ccccc1NC(=S)N1CCN(c2ccc(OC)cc2)CC1	·	0%	-9%	-19%	8%	?
CCn1cc(CN2CCC(C(=O)Nc3ccc(Oc4ccccc4F)cc3)CC2)c(C)n1	-8%	?	?	2.8µM*	-4%	-13%
CN(C)C(CNc1ncnc2sccc12)c1ccccc1 (stereo unspecified)	·	?	6%	-15%	0%	2%
CCOC(=O)C1CCN(C(=O)CN(c2cc(OC)ccc2OC)S(=O)(=O)c2ccccc2)CC1	-10%	?	13µM*	9%	-2%	-8%
COc1cccc(C(=O)CSc2nccn2C)c1	11%	12µM*	77%	-3%	1%	0%

Source: PubChem BioAssay
